# Bioassay records as filed in PubChem.
# This is one part of a sample in which hits are shown more often than they occur.
# LmPK inh – qHTS Assay for Inhibitors of Leishmania Mexicana Pyruvate Kinase (LmPK) | purified LmPK, Kinase-Glo ATP luminescence, 1 h | Potency, µM (series often up to 57.5 µM), for inactives: at the top dose activity change, negative = inhibition, usual class: inhibitors | 290,000 tested, 0.37% active | AID 1721, 2009; note: potency is the fitted concentration of half-maximal effect; % is set by controls: 0 for no effect and ±100 for the full control effect
# Target sequence (Q27686 whole entry, looked up): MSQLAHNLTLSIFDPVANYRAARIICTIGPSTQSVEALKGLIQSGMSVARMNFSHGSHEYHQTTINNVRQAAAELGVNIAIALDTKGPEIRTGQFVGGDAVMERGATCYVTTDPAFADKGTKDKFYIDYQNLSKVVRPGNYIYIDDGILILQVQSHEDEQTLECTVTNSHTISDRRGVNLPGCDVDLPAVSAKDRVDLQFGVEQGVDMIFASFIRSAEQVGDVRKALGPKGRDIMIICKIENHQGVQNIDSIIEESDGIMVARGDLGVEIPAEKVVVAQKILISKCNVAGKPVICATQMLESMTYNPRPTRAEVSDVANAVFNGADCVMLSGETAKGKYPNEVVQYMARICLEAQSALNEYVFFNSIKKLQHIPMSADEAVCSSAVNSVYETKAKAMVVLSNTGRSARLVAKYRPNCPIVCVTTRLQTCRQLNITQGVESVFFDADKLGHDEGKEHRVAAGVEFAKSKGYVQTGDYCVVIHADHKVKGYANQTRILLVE
#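 In 50 mM imidazole pH 7.2 with 7 mM MgCl2, LmPK (0.1 nM) turned over PEP (0.5 mM) and ADP (0.1 mM) for 1 h at room temperature. Luciferase read-out of ATP.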
# TbPYK inhibitor – qHTS of Trypanosoma Brucei Inhibitors. TbPYK enzyme, Kinase-Glo Plus ATP luminescence, 45 min. Potency, µM (doses to about 76.8 µM), inactives show top-dose activity, negative = inhibition, usual class: inhibitors. 410,000 tested, 0.12% active. AID 624173, 2012; note: potency is the fitted concentration of half-maximal effect; % is set by controls: 0 for no effect and ±100 for the full control effect; nearly all actives have a fitted effect of over 50% in size
#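 Screened from lowest to highest concentration, compounds were pinned into TbPYK/substrate mixtures, and ADP (130 uM final) was added. Plates sat at room temperature for 45 min prior to Kinase-Glo Plus detection by luminescence.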
# Giardia FBPA inh – qHTS Assay for Inhibitors of Fructose-1,6-bisphosphate Aldolase from Giardia Lamblia. A8B2U2. purified Giardia FBPA. Potency, µM (series often up to 59.6 µM), for inactives: at the highest dose activity, negative = inhibition, most hits filed as inhibitors. 290,000 tested, 0.71% active; note: potency is the fitted concentration of half-maximal effect; % is set by controls: 0 for no effect and ±100 for the full control effect; nearly all actives have a fitted effect of over 55% in size
#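 Giardia FBPA (40 nM reagent) was preincubated 10 min at RT with compound (up to 57.5 uM final), then substrate plus GAPDH/TPI/NAD/arsenate coupling system with diaphorase/resazurin was added; resorufin fluorescence (525/598 nm) was read after 20 min.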
# RE007 growth inh – qHTS Assay for Inhibitors of the HIV-1 protein Vpr | 360,000 tested, 0.21% active | S. pombe RE007 Vpr strain, BacTiter-Glo ATP luminescence, 24 h | Potency, µM (series often up to 92.2 µM), for inactives: at the highest dose activity change, negative = less growth, hits mostly inhibitors | AID 651644, 2012; active = well fitted falling curve with a large enough effect; inconclusive = small, poorly fitted or top-dose-only effect; inactive = no such curve, though single readings can be large or run the other way; note: potency is the fitted concentration of half-maximal effect; % is set by controls: 0 for no effect and ±100 for the full control effect; nearly all actives have a fitted effect of over 50% in size
#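 Fission yeast strain RE007, carrying one chromosomally integrated HIV-1 vpr copy, was seeded at OD 0.01 in PMG+AL medium with 23 nL pinned compound. After 24 h at 30 °C and 99% humidity, viability was read by BacTiter-Glo luminescence.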
# Shiga toxin inh – A qHTS for Small Molecule Inhibitors of Shiga Toxin. Vero cells, Shiga toxin protein synthesis inhibition reporter. inhibition, % at 38.7 µM. 290,000 tested, 9.2% active. AID 2315, 2010; in the data active = inhibition mostly above about 28%, no sharp cut-off; inactive = mostly below about 43%; note: 0% is about no effect
# CHX counter – Cycloheximide Counterscreen for Small Molecule Inhibitors of Shiga Toxin | cell reporter, cycloheximide protein synthesis inhibition counterscreen | max response, % | 300,000 tested, 12% active; in the data active = max response mostly above about 13%, no sharp cut-off; inactive = mostly below about 14%; note: read at 38.3 µM for the half of the compounds with a filed dose; 0% is about no effect
# Numbers without * were called inactive; ? = inconclusive; / = not tested or not shown; + = active, no number. Unless noted, calls come from the whole dose curve; as a rule, active = well fitted curve in the direction sought with a large enough effect; inconclusive = small, poorly fitted or top-dose-only effect, or another doubt; inactive = no such curve, though single readings can be large; an effect the other way counts as inactive or inconclusive.
SMILES,LmPK inh,TbPYK inhibitor,Giardia FBPA inh,RE007 growth inh,Shiga toxin inh,CHX counter
CN(C)c1ccc(N=Nc2cccc(F)c2)cc1,-8%,4%,-2%,5%,96*,41*
O=C(c1cc2ccccn2n1)N1CCN(Cc2ccccc2)CC1,6%,-3%,-18%,-8%,63,59*
CCc1ccc(CNC(=O)C2CCN(C(=O)N3CC(CC)Oc4ccc(C)cc43)CC2)cc1 (configuration not stated),/,4%,/,/,/,/
CCOC(=O)c1c(C)[nH]c2c1cc(O)c1ccccc12,3%,0%,?,-16%,65*,34*
COc1ccccc1OCCCOc1c(Cl)cc(C)cc1Cl,-6%,-4%,-2%,2%,21,15*
CCOc1ccc(CCNC(=O)COC(=O)c2nc(Cl)ccc2Cl)cc1OCC,/,4%,/,-8%,/,/
Cc1nc2ccccc2c(=O)n1/N=C/c1ccc(C(C)C)cc1,-7%,-1%,0%,10%,38*,22*
COCCN=c1scc(-c2cccs2)n1/N=C/c1ccc(O)c(O)c1O,-7%,?,?,-10%,55*,32*
CSc1ccc(CN2CCN(C(=O)CC(C)C)CC2)cc1,-4%,3%,?,12%,/,7
CCOC(=O)c1ccc(CN(Cc2ccc(F)cc2)S(=O)(=O)c2ccc(F)c(C(=O)Nc3ccc(Cl)cc3F)c2)cc1,/,8%,/,/,/,/
O=C(c1ccc2c(=O)n3c(nc2c1)CCC3)N1CCN(S(=O)(=O)c2ccccc2Br)CC1,/,-1%,/,-14%,/,/
CC1CN(C(=O)c2ccc(COc3ccc4ccccc4c3)o2)CC(C)O1 (configuration not stated),2%,0%,-20%,-11%,57*,27*
Cc1onc(-c2c(Cl)cccc2Cl)c1NC(=O)NNc1ccccc1,4%,-3%,-1%,15%,-4,-1
Cn1nnnc1SCCNCc1ccc(OCc2ccc(Cl)cc2)cc1,/,-12%,/,/,/,/
CC(C)CNC(=O)N1[C@H](c2cccs2)[C@@H](C)C(=O)[C@@H](C)[C@@H]1c1cccs1,/,-6%,/,/,/,/
O=C(O)c1ccc(-c2cccc(Cl)c2)o1,/,-7%,/,10%,/,/
COc1ccc(NC(=O)CSc2ccccn2)cc1,4%,3%,-5%,-7%,62*,49*
CN1CCN(C(=O)c2cc(COc3c(F)cccc3F)on2)CC1c1ccccc1 (configuration not stated),-14%,-9%,2%,-11%,3,-2
O=C(NCC1COc2ccccc2O1)c1ccc(NC(=O)C2CCCO2)cc1 (configuration not stated),1%,-4%,2%,12%,37*,15*
Cc1cccc(CSc2nc3c(c(=O)[nH]2)C(c2cccc(O)c2)CC(=O)N3)c1 (configuration not stated),/,-7%,/,/,/,/
COc1ccccc1NC(=O)C1=C(C)Nc2nc(SCc3ccccc3)nn2C1c1cccs1 (configuration not stated),/,0%,/,/,/,/
CCc1ccc(NC(=O)CSc2nccn(-c3ccc4c(c3)OCCO4)c2=O)cc1,/,-4%,/,30%,/,/
Cc1cc(=O)oc2cc(OCC(=O)Nc3nccs3)ccc12,0%,-5%,-19%,-7%,74*,35*
CC(C)(C)c1ccc(C(=O)N/N=C/c2cccc(Cl)c2)cc1,2%,8%,-11%,4%,27,20
O=C(Nc1ccc(Cl)cc1)N1CCN(c2ccccc2)CC1,2%,-3%,-1%,3%,24,20*
SMILES,LmPK inh,TbPYK inhibitor,Giardia FBPA inh,RE007 growth inh,Shiga toxin inh,CHX counter
COc1cc(/C=C2/C(=N)N3N=C(CC(=O)N4CCOCC4)SC3=NC2=O)ccc1OCc1ccc(F)cc1,-11%,8%,/,-6%,106*,40*
CC(C)C(=O)N1CCN(c2ccccc2NC(=O)c2ccco2)CC1,0%,1%,14%,3%,-6,-2
Cc1cc(=O)[nH]c2sc(C(=O)N3c4ccccc4CC3C)c(N)c12 (configuration not stated),/,-1%,/,13%,/,/
Cc1cccc(/C(N)=N/OC(=O)c2ccc(Cl)cc2Cl)c1,7.9µM*,?,0%,-15%,72*,70*
O=C(NCc1nc2ccccc2[nH]1)[C@H]1C[C@@H]1[C@H](NP(=O)(c1ccccc1)c1ccccc1)c1ccccc1,/,/,3%,/,/,/
O=C(NN=C1CCCCCC1)c1ccc(Br)o1,-2%,-11%,-4%,1%,87*,48*
O=C(/C=C/c1ccc2c(c1)OCO2)c1cccs1,/,/,-17%,/,/,/
COc1ccccc1CNC(=O)Cc1csc2nc(-c3ccc(Cl)cc3)cn12,/,1%,/,/,/,/
COc1ccc(-c2nc3ccccc3n2Cc2ccccc2)cc1,9%,1%,-6%,2%,14,25*
c1ccc(NCCCNc2ccccc2)cc1,7%,-1%,-7%,?,16,11*
CCc1nc2ccc(C(=O)Nc3cc(-c4ccccc4)ccc3OC)cn2c1N(CCN(C)C)CC1CC1,/,1%,/,-1%,/,/
CCC1(c2ccc(F)cc2)NC(=O)N(CC(=O)NCc2ccccc2Cl)C1=O (configuration not stated),0%,4%,4%,-2%,-14,-5
COc1cccc(C=C2Cc3ccccc3C2=O)c1,/,0%,/,?,/,/
O=C(NCc1ccccc1)c1cnc(Cl)c(Cl)c1,1%,-5%,13%,1%,20,23*
O=C(Nc1ccc2c(c1)CCCN2C(=O)c1cccs1)c1cccc(C(F)(F)F)c1,/,2%,/,/,/,/
CCCCCCCCCCCCCCCCn1cc[n+](C)c1,3%,-2%,2%,14µM*,-19,-2
Cc1ccc(CN(C(=O)c2cc3ccccc3oc2=O)C2CCS(=O)(=O)C2)cc1 (configuration not stated),-13%,-1%,-1%,-3%,73*,39*
Cc1ccc2scc(N3CCCC(C)C3)c(=O)c2c1 (configuration not stated),/,0%,/,/,/,/
CCCc1nnc(NC(=S)Nc2ccccc2)s1,-2%,-4%,-13%,0%,42*,27*
COc1ccc(-c2ccc(CO)o2)cc1N,11%,-2%,-8%,7%,55*,31*
Cc1nn(C(=O)c2c([N+](=O)[O-])cnn2C)c(C)c1Cl,-4%,1%,8%,2%,24,-2
Cc1cc(C)cc(NC(=S)N2CCN(S(=O)(=O)c3ccccc3)CC2)c1,-5%,-3%,/,10%,-14,6
COc1cccc(-c2sc3ccc(OC)cc3c2-c2cnc(N3CCOCC3)nc2)c1,/,-1%,/,-17%,/,/
O=c1[nH]c(/C=C/c2cccc3ccccc23)nc2ccccc12,-1%,-10%,-3%,1%,46,27
